Compound activity: PubChem, several laboratories
PABP FP inh = blocks human PABP binding to poly(A) RNA | P11940 | fluorescence polarization | calls only at 35 µM | 290,000 compounds, 1% hits | AID 2014;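 note: calls also rest on retests at 20 µM and on dose response follow-up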
eIF4H inh = inhibitors of RNA binding by human eIF4H. Q15056. eIF4H fluorescence polarization binding assay. inhibition, % at 35 µM. 290,000 compounds, 0.94% hits. AID 2012;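 note: calls also rest on retests at 20 µM and on dose response follow-up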
PERK inh = inhibitors of human PERK kinase; Q9NZJ5; inhibition, % at 5.6 µM; 220,000 compounds, 0.17% hits; CHO PERK-DD fusion, SEAP luminescence translation reporter;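 active = inhibition above the mean inhibition of all tested compounds plus 3 SD, set separately per screening campaign, cut at about 2.9% in these data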;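 note: PERK kinase domain activated by AP20187 dimerizer at 100 nM; 0% = DMSO with dimerizer and 100% = rapamycin at 8.4 µM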
eIF4E 4G PPI = inhibitors of eIF4E and eIF4G interaction in translation initiation. TR-FRET eIF4E-eIF4GI(517-606) binding, 2 h. inhibition, % at 21.7 µM. 220,000 compounds, 0.37% hits;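 active = inhibition above about 30%, limit read from the data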;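 note: 0% = full FRET control wells and 100% = background wells lacking eIF4GI fragment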
MLLE-PAM2 inh = inhibitors of microRNA-mediated deadenylation, human PABP1 MLLE binding; GST-MLLE / FITC-PAM2 fluorescence polarization; inhibition, % at 20 µM; 360,000 compounds, 0.36% hits; AID 588489; in the data active = inhibition above about 35%, passing the limit was not always enough;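 note: plate controls were DMSO wells with GST-MLLE for no effect and wells lacking GST-MLLE protein for full effect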
Active calls of the source: *; [ ] = dose if it differs, or a comment. Only some compounds are listed: those with a hit (about 1.6% of all), similar ones and a draw of the others. Unless noted, the rule behind the calls is not given here.

How did CC(C)=NOc1nc(N(C)C)nc(N2CCOCC2)n1 do in these assays?
PABP FP inh: inactive; eIF4H inh: -8; PERK inh: -1; eIF4E 4G PPI: 4; MLLE-PAM2 inh: -4

What do the screens show for `O=C(NCCc1cccc(Cl)c1)c1cccc(-n2cnnn2)c1`?
MLLE-PAM2 inh: -28

Results for Cc1nn(-c2ccccn2)c2c1C(=O)CC(C)(C)C2Br (centres undefined) ?
PABP FP inh: inactive; eIF4H inh: 14; PERK inh: 0; eIF4E 4G PPI: 2; MLLE-PAM2 inh: 9

What do the screens show for `Nc1c(C(=O)NCC2CCCO2)sc2nc3c(c(-c4ccco4)c12)CC/C3=C\c1ccco1` (centres undefined)?
PABP FP inh: inactive; eIF4H inh: 110*; PERK inh: 0; eIF4E 4G PPI: 19; MLLE-PAM2 inh: -34

What do the screens show for `O=C1C=C(C2OC(CO)C(O)C2O)C(=O)N1` (centres undefined)?
MLLE-PAM2 inh: 43*

Results for C=CCn1c(SCC(=O)c2ccc(CNC(C)=O)o2)nc2scc(C3CC3)c2c1=O ?
PABP FP inh: inactive; eIF4H inh: 77*; PERK inh: -1; eIF4E 4G PPI: 1; MLLE-PAM2 inh: -47

Results for O=C(NNC(=O)c1ccccc1Br)c1ccc2nc[nH]c2c1 ?
PABP FP inh: active; eIF4H inh: 84*; MLLE-PAM2 inh: 0

What do the screens show for `O=C(Nc1ccc2nc(-c3ccco3)c(-c3ccco3)nc2c1)N1CCN(c2ccccn2)CC1`?
PABP FP inh: active; eIF4H inh: 106*; PERK inh: 0; eIF4E 4G PPI: 1; MLLE-PAM2 inh: 49*

What do the screens show for `O=C(Nc1ccc(F)cc1F)c1ccc(-n2cccn2)c([N+](=O)[O-])c1`?
PABP FP inh: inactive; eIF4H inh: -3; PERK inh: 0; eIF4E 4G PPI: -3; MLLE-PAM2 inh: 11

What do the screens show for `O=C(CSC1=NC2(CCCCC2)N=C1c1ccccc1)Nc1ccc2c(c1)OCCO2`?
PABP FP inh: inconclusive; eIF4H inh: inconclusive; PERK inh: -1; eIF4E 4G PPI: -1; MLLE-PAM2 inh: 46*

How did CC1CCCCC1NC(=O)c1cc(S(=O)(=O)N2CCCCC2)ccc1N1CCOCC1 (centres undefined) do in these assays?
MLLE-PAM2 inh: -6

Results for Nc1cc2c(cc1N)-c1ccccc1C2 ?
MLLE-PAM2 inh: -45

What do the screens show for `COc1cccc(C(=O)Nc2ccc(C3CC3(Cl)Cl)cc2)c1` (centres undefined)?
PABP FP inh: inactive; eIF4H inh: active; PERK inh: 0; eIF4E 4G PPI: 2; MLLE-PAM2 inh: -5

How did CCOC(=O)c1c(C)[nH]c(C(=O)CN2CCN(CC)CC2)c1C do in these assays?
PABP FP inh: inactive; eIF4H inh: 2; PERK inh: 0; eIF4E 4G PPI: 54*; MLLE-PAM2 inh: -11

How did FC(F)(F)c1ccc2c(c1)N1CCCC1CN2 (centres undefined) do in these assays?
PABP FP inh: inactive; eIF4H inh: 18; PERK inh: 1; eIF4E 4G PPI: 4; MLLE-PAM2 inh: -48

Results for CSc1nsc2nc(=O)c(/C=C3\C(C)=Nc4ccc(C)cc43)c(N)n12 ?
PABP FP inh: inactive; eIF4H inh: inconclusive; PERK inh: 1; eIF4E 4G PPI: 1; MLLE-PAM2 inh: -20

What do the screens show for `CCOC(=O)/C(C#N)=C/c1ccc(N2CCN(C)CC2)cc1`?
PABP FP inh: inactive; eIF4H inh: active; PERK inh: 1; eIF4E 4G PPI: 4; MLLE-PAM2 inh: -26

How did CCCCN1C(=O)Cc2c1nc(N)c1c(N)nc(N(CCC)CCC)c(C#N)c21 do in these assays?
PABP FP inh: inactive; eIF4H inh: 10; PERK inh: 1; eIF4E 4G PPI: 5; MLLE-PAM2 inh: 14

What do the screens show for `CC(C)c1onc(C(=O)NC2CCCCC2)c1[N+](=O)[O-]`?
PABP FP inh: inactive; eIF4H inh: -3; PERK inh: 1; eIF4E 4G PPI: 1; MLLE-PAM2 inh: -6

How did Nc1nnnn1/N=C/c1cc(Cl)ccc1O do in these assays?
PABP FP inh: inactive; eIF4H inh: 20; MLLE-PAM2 inh: 49*

How did CCCCN(C)S(=O)(=O)c1ccc(C(=O)Nc2nnc(C3=COCCO3)o2)cc1 do in these assays?
PABP FP inh: inactive; eIF4H inh: 22; PERK inh: 0; eIF4E 4G PPI: -4; MLLE-PAM2 inh: 2

How did O=C(O)CCC(=O)Nc1cc(C(F)(F)F)cc(C(F)(F)F)c1 do in these assays?
PABP FP inh: inactive; eIF4H inh: -2; PERK inh: 1; eIF4E 4G PPI: 2; MLLE-PAM2 inh: 1

What do the screens show for `N=C1/C(=C/c2ccc(-c3cccc(C(=O)O)c3)o2)C(=O)N=C2SC(CC(=O)N3CCOCC3)=NN12`?
PABP FP inh: active; eIF4H inh: 62*; MLLE-PAM2 inh: -8
